The source of these data is PubChem BioAssay (NCI).

Some test systems named below: SK-MEL-2 melanoma; EKVX NSCLC; SN12C renal; UO-31 renal; TK-10 renal; ACHN renal; CAKI-1 renal; A498 renal; CCRF-CEM leukemia; MOLT-4 leukemia.
What all share (assay): NCI-60 one-dose screen, 48 h (100 = growth as untreated, 0 = no growth, -100 = all killed)
Settings in all cases: 10 µM unless noted

The panel holds about 83,000 compounds, 20% with a hit somewhere; the sample as a whole holds those more often.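 Assay: single dose, 48 h. Readout: percent growth (0 = no net growth; negative = cell death). Active: <10.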 A number with no mark means an inactive call. The source made the active and inactive calls.

As for `Nc1cccc(S(=O)(=O)c2cccc(N)c2)c1`, the growth was 116% in the experiment with SK-MEL-2 melanoma; 105% in the experiment on EKVX NSCLC; 112% in the experiment on SN12C renal; 95.8% with UO-31 renal; 123% in the experiment with TK-10 renal; 102% with ACHN renal. For the same compound, the growth is 98.4% in the experiment on CAKI-1 renal, 108% in the experiment with A498 renal, 102% in the experiment on CCRF-CEM leukemia and 10.4% with MOLT-4 leukemia.
As to `CC(C)c1[nH]ncc1-c1nc2ccc3[nH]ncc3c2c2c1CCCC2`, the growth with SK-MEL-2 melanoma was 68.6%; in the experiment on EKVX NSCLC, 13.5%; in the experiment on SN12C renal, 35.2%; with UO-31 renal it was 12.3%; in the experiment with TK-10 renal, 22.7%; in the experiment on ACHN renal, 16.8%. Also, the growth with CAKI-1 renal is 17.6%; with A498 renal it was -12.7% (active); with CCRF-CEM leukemia it was 28.8%; in the experiment on MOLT-4 leukemia, 9.07% (active).
Take `Cc1cc(C#Cc2ccccc2)ccc1-n1c(/C=C/c2ccc(F)cc2)nc2ccccc2c1=O`: the growth with SK-MEL-2 melanoma was 71%; in the experiment with EKVX NSCLC it was 46.5%; in the experiment on SN12C renal, 73%; in the experiment with UO-31 renal, 36.2%; in the experiment with TK-10 renal, 94.4%; with ACHN renal, 78.6%. Further, the growth with CAKI-1 renal was 55.2%; in the experiment with A498 renal, 94.1%; in the experiment on CCRF-CEM leukemia, 74.3%; with MOLT-4 leukemia, 44.7%.
`Cc1cc(-c2nnc(/C=C/c3ccc4c(c3)OCO4)o2)n[nH]1`: the growth in the experiment on SK-MEL-2 melanoma was 30.1%; in the experiment with EKVX NSCLC, 90.6%; in the experiment with SN12C renal, 85.5%; with UO-31 renal, 70.1%; in the experiment on TK-10 renal, 81.8%; with ACHN renal it was 95.7%. For the same compound, the growth with CAKI-1 renal was 59.8%; in the experiment on A498 renal, 73.2%; in the experiment with CCRF-CEM leukemia, 58.1%; with MOLT-4 leukemia, 69.7%.
Turning to `COc1ccc(/C=c2\c(=O)n(-c3ccccc3)c3nn4c(=O)c(=O)[nH]nc4n23)cc1`, the growth was 109% with SK-MEL-2 melanoma; 104% in the experiment with EKVX NSCLC; 108% in the experiment with SN12C renal; 83% with UO-31 renal; 133% in the experiment on TK-10 renal; 114% with ACHN renal. Further, the growth is 90.4% in the experiment on CAKI-1 renal, 118% with A498 renal, 106% in the experiment with CCRF-CEM leukemia and 110% in the experiment with MOLT-4 leukemia.
For `CCCCCCCCCCCC1=NC(C)(C)CN1C(C)(C)CO`, the growth in the experiment on SK-MEL-2 melanoma was 49.4%; in the experiment with EKVX NSCLC, 64.6%; in the experiment with SN12C renal, 59.8%; in the experiment with UO-31 renal it was 46.7%; in the experiment on TK-10 renal it was 70.3%; in the experiment with ACHN renal, 56.7%. Also, the growth in the experiment on CAKI-1 renal is 63.2%; in the experiment on A498 renal it was 90.1%; in the experiment on CCRF-CEM leukemia, 26.6%; in the experiment with MOLT-4 leukemia, 74%.
Consider `Cc1cc(C)cc(NC(=O)Cn2nncc2CN2C(=O)CSC2=O)c1`, for which the growth in the experiment on SK-MEL-2 melanoma was 106%; in the experiment on EKVX NSCLC it was 90.3%; in the experiment on SN12C renal, 103%; in the experiment with UO-31 renal it was 99.7%; in the experiment with TK-10 renal, 99.8%; with ACHN renal, 99.6%. Moreover, the growth in the experiment with CAKI-1 renal is 95.2%; in the experiment on A498 renal, 118%; with CCRF-CEM leukemia, 113%; with MOLT-4 leukemia, 105%.
Consider `CCN(CC)Cc1cc(Nc2nc(NC3CCC(N(C)C)CC3)c3ccccc3n2)ccc1OC` (stereo not given), for which the growth is 116% in the experiment on SK-MEL-2 melanoma; 89% in the experiment with EKVX NSCLC; 71.5% in the experiment on SN12C renal; 73.3% in the experiment on UO-31 renal; 105% with TK-10 renal; 90.8% in the experiment with ACHN renal. Moreover, the growth is 102% with CAKI-1 renal, 119% in the experiment with A498 renal, 66.1% with CCRF-CEM leukemia and 48.2% with MOLT-4 leukemia.
With `CSCCC1NC(=O)C(C(C)=Nc2ccccc2)=C1O` (stereo not given), the growth in the experiment with SK-MEL-2 melanoma was 129%; in the experiment on EKVX NSCLC, 101%; in the experiment with SN12C renal, 101%; in the experiment with UO-31 renal, 93.4%; with TK-10 renal, 133%; in the experiment on ACHN renal, 113%. For the same compound, the growth in the experiment on CAKI-1 renal is 89.3%; in the experiment with A498 renal, 102%; in the experiment with CCRF-CEM leukemia, 106%; in the experiment on MOLT-4 leukemia it was 119%.
Turning to `COc1ccc(CCN2COc3c([C@@H](C)CCC=C(C)C)ccc(C)c3C2)cc1OC`, the growth in the experiment on SK-MEL-2 melanoma was 89.4%; in the experiment on EKVX NSCLC it was 63.2%; in the experiment with SN12C renal it was 52.8%; in the experiment on UO-31 renal, 41.4%; with TK-10 renal, 76.9%; in the experiment on ACHN renal it was 70%. Besides, the growth in the experiment on CAKI-1 renal was 68.7%; in the experiment on A498 renal, 66.2%; with CCRF-CEM leukemia, 62.6%; in the experiment on MOLT-4 leukemia, 48.3%.
As to `CC1(C)CC[C@]2(C(=O)N3CCNCC3)CC[C@]3(C)C(=CC[C@@H]4[C@@]5(C)CCC(=O)C(C)(C)[C@@H]5CC[C@]43C)[C@@H]2C1`, the growth in the experiment with SK-MEL-2 melanoma is 105%; in the experiment with EKVX NSCLC it was 96.7%; in the experiment on SN12C renal, 101%; in the experiment with UO-31 renal, 94.8%; in the experiment on TK-10 renal, 101%; in the experiment with ACHN renal, 112%. Moreover, the growth with CAKI-1 renal was 94.2%; with A498 renal it was 126%; in the experiment on CCRF-CEM leukemia, 106%; with MOLT-4 leukemia it was 103%.
With `C#CC[C@@H]1C[C@]2(C)[C@H]3CC=C4[C@H]5[C@@H](C)[C@H](C)CC[C@]5(C(=O)NCCCN5CCN(CCCN)CC5)CC[C@@]4(C)[C@]3(C)CC[C@H]2C(C)(C)[C@H]1OC(C)=O`, the growth in the experiment with SK-MEL-2 melanoma is -57.3% (active); in the experiment on EKVX NSCLC it was -83.4% (active); with SN12C renal, -43.8% (active); in the experiment on UO-31 renal it was -84.2% (active); in the experiment on TK-10 renal, -32.8% (active); in the experiment with ACHN renal, -74.9% (active). Further, the growth in the experiment on CAKI-1 renal is -68% (active); in the experiment on A498 renal, 111%; with CCRF-CEM leukemia, -29.4% (active); in the experiment with MOLT-4 leukemia, -38.1% (active).
In the case of `Fc1cnccc1-c1nc2ccc3[nH]ncc3c2c2c1CCCC2`, the growth with SK-MEL-2 melanoma was -1.94% (active); in the experiment on EKVX NSCLC, 35.6%; with SN12C renal it was 25.6%; in the experiment with UO-31 renal, 11.6%; in the experiment on TK-10 renal, 13.7%; in the experiment with ACHN renal, 7.42% (active). The growth with CAKI-1 renal is -4.24% (active); in the experiment with A498 renal, 0.691% (active); in the experiment on CCRF-CEM leukemia, 16.1%; with MOLT-4 leukemia it was 21.2%.
